# Assay results taken from PubChem BioAssay (EPA / NIEHS).
# Activity calls are given as the source filed them. How the source made its calls: active means hit-call score of the fitted dose curve at least 0.9, where 1 is the maximum; inactive means score below 0.9.
# Target: X-box-binding protein 1 (Homo sapiens) (UniProt P17861)
# Assay: ATG_Xbp1_CIS: Attagene CIS-FACTORIAL HepG2 Assay for human X-box Binding Protein 1 (XBP1) (AID 2282972)
# Conditions: HepG2 XBP1 cis-element reporter, Attagene multiplex; actives raise or lower the signal
# Protocol: ATG_CIS is a cell-based, multiplexed-readout assay that uses HepG2, a human liver cell line, with measurements taken at 24 hours after chemical dosing in a 24-well plate.ATG_Xbp1_CIS is one of 52 assay component(s) measured or calculated from the ATG_CIS assay. It is designed to make measurements of mRNA induction, a form of inducible reporter, as detected with fluorescence intensity signals by Reverse transcription polymerase chain reaction (RT-PCR) and Capillary electrophoresis technology.Data from the assay component ATG_Xbp1_CIS was analyzed into 1 assay endpoint. This assay endpoint, ATG_Xbp1_CIS, was analyzed with bidirectional fitting relative to DMSO as the negative control and baseline of activity. Using a type of inducible reporter, measures of mRNA for gain or loss-of-signal activity can be used to understand the reporter gene at the transcription factor-level as they relate to the gene XBP1. Furthermore, this assay endpoint can be referred to as a primary readout, because this assay has produced multiple assay endpoints where this one serves a reporter gene function. To generalize the intended target to other relatable targets, this assay endpoint is annotated to the dna binding intended target family, where the subfamily is basic leucine zipper.
# Human liver HepG2 cells are transiently transfected with multiple reporter transcription units (MRTUs) in 6-well plates using FuGene 6 reagent (Roche; 3 ml FuGene/1 mg DNA). The MRTU constructs are regulated by a cis-regulating element (promoter). […] A major difference between the CIS and TRANS system is that in CIS activities of endogenous TFs are measured, whereas the TRANS assay evaluates changes in activities of exogenous, chimeric NR-Gal4 proteins. […] At the end of 24 hour incubation, total RNA was isolated using TriZol reagent (Invitrogen). The isolated RNA is then reverse-transcribed using oligo(dT) primer and Mo-MLV reverse transcriptase (Invitrogen) with DNAse I (Ambion) treatment for 30 min. The one-tenth of the produced cDNA was amplified by PCR using Taq DNA polymerase (Invitrogen) and two reporter sequence-specific primers. The PCR products were fluorescently labeled by primer extension with 6-arboxyfluorescein (6-FAM) 5'-labeled reporter sequence-specific primer (2 min at 95 C, 20 s at 68 C and 10 min at 72 C) and these products were digested with 5U of HpaI (New England Biolabs) for 2h at 37 C. The fragments were purified using Qiaquick PCR columns (Qiagen), analyzed on an ABI 3130xL genetic analyzer (Applied Biosystems) with peak positions identified by using a set of X-rhodamine (ROX)-labeled MapMarker1000 molecular weight standards (BioVentures). The raw capillary electrophoresis data was processed using Attagraph software (Attagene).
# Sequence of X-box-binding protein 1 (Homo sapiens) (P17861 whole entry, looked up): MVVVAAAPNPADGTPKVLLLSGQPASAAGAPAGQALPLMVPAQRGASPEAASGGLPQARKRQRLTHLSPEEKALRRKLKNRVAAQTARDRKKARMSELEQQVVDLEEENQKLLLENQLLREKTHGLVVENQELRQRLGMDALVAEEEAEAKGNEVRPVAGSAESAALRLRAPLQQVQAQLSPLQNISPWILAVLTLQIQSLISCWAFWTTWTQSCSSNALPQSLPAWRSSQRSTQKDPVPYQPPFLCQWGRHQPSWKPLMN
Structure (SMILES),outcome,AC50
CCc1cccc(CC)c1N,inactive,–
Nc1ccn([C@@H]2O[C@H](CO)[C@@H](O)[C@@H]2O)c(=O)n1,inactive,–
CC(C)C(=O)Nc1ccc([N+](=O)[O-])c(C(F)(F)F)c1,–,27 µM (active)
OCC(CO)(CO)CO,inactive,–
OC(Cn1cncn1)(Cn1cncn1)c1ccc(F)cc1F,inactive,–
NC(=O)N1c2ccccc2C=Cc2ccccc21,inactive,–
CNC(C)=O,inactive,–
Cc1ncc([C@@H](CCCCCCc2ccc3c(n2)NCCC3)CC(=O)O)cn1,inactive,–
CC1(C)C(=O)N(Cl)C(=O)N1Cl,inactive,–
C=CN1CCCC1=O,inactive,–
CCc1ccc(O)c(C(C)(C)C)c1,inactive,–
Cc1nccn1-c1ccc(Sc2cccc(C3(C(N)=O)CCOCC3)c2)cc1,–,1.57 µM (active)
CCCCCCCCCC,inactive,–
CC(=O)c1ccccc1,inactive,–
CCCOc1ccc(S(=O)(=O)N2CCN(CC)CC2)cc1-c1nc2c(CC)n(Cc3ccccn3)nc2c(=O)[nH]1,inactive,–
OC[C@H]1O[C@@H]2O[C@H]3[C@H](O)[C@@H](O)[C@@H](O[C@H]4[C@H](O)[C@@H](O)[C@@H](O[C@H]5[C@H](O)[C@@H](O)[C@@H](O[C@H]6[C@H](O)[C@@H](O)[C@@H](O[C@H]7[C@H](O)[C@@H](O)[C@@H](O[C@H]1[C@H](O)[C@H]2O)O[C@@H]7CO)O[C@@H]6CO)O[C@@H]5CO)O[C@@H]4CO)O[C@@H]3CO,inactive,–
S=P(N1CC1)(N1CC1)N1CC1,inactive,–
CCOC(N)=O,inactive,–
NCC(F)(F)C(F)(F)C(F)(F)C(F)(F)F,inactive,–
O=C(N[C@H](CO)[C@H](O)c1ccc([N+](=O)[O-])cc1)C(Cl)Cl,inactive,–

Structure (SMILES),outcome,AC50
Cc1nc(-c2ccccn2)ncc1C(=O)Nn1cc(C)c2cc(F)ccc21,inactive,–
CCn1nc(C)c2c1C(=O)NCC(c1ccc(O)cc1)=N2,inactive,–
OC[C@H]1O[C@@](CO)(O[C@H]2O[C@H](CO)[C@@H](O)[C@H](O)[C@H]2O)[C@@H](O)[C@@H]1O,inactive,–
O=S(=O)(O)c1ccc(N=Nc2c(O)ccc3cc(S(=O)(=O)O)ccc23)cc1,inactive,–
CC(C)CC(C)O (stereo not given),inactive,–
O=C(O)c1cccc(C(=O)O)c1,inactive,–
CCCCC(CC)C(=O)OCCOCCOCCOC(=O)C(CC)CCCC (stereo not given),inactive,–
CCCCCCCC1CCC(=O)O1 (stereo not given),inactive,–
O=C1CN(N=Cc2ccc([N+](=O)[O-])o2)C(=O)N1,inactive,–
CC[C@H](C)C(=O)O[C@H]1C[C@H](O)C=C2C=C[C@H](C)[C@H](CC[C@@H](O)C[C@@H](O)CC(=O)O)[C@H]21,inactive,–
NC(=O)N(O)[C@@H]1COc2cc(OCc3ccccc3)ccc21,inactive,–
OC(CCl)CCl,inactive,–
Cc1ccc(S(=O)(=O)NC(=O)NN2CCCCCC2)cc1,inactive,–
c1ccc2ncccc2c1,inactive,–
CCCC(CCC)C(=O)O,inactive,–
CCCCCCCC/C=C\CCCCCCCC(=O)OC[C@@H](O)[C@H]1OC[C@H](O)[C@H]1O,inactive,–
OCCOCCOCCO,inactive,–
Cn1cc[nH]c1=S,inactive,–
CCN(CC)C(=S)SSC(=S)N(CC)CC,–,139 µM (active)
NC(N)=O,inactive,–
